PubChem BioAssay AID651956 (Broad Institute, 2012)
Entries with a potency or affinity are not part of this list. Records with an inconclusive call do not appear. Activity calls are given as the source filed them.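 How the source made its calls: active means in every test run, a fitted half-maximal concentration for signal decrease at or below twice the highest tested concentration; inconclusive means runs disagree, flat 30 to 70% decrease, or poor fit; inactive means the rest.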

Assay: miR-122 activators in hepatoma reporter cells, dose response, cell-based, Huh7 psiCHECK-miR122, Renilla luciferase, cherry-picked (AID 651956);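 further: Renilla luciferase from a miR-122 sensor reporter so lower signal means miR-122 activation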
Settings: 48 h; series mostly up to 35 µM

outcome, inactive:
O=C(c1cccnc1)N1C[C@H]2[C@@H](c3ccccc31)[C@H](CO)N2C(=O)Nc1ccccc1
C[C@H](CO)N1C[C@H](C)[C@H](CN(C)S(=O)(=O)c2ccc(F)cc2)Oc2ccc(NS(C)(=O)=O)cc2C1=O
O=C(N/N=C/c1ccco1)c1cccc(N2CCCC2=O)c1
CNC(=O)C[C@@H]1CC[C@@H]2[C@@H](COc3ccc(NC(=O)NC(C)C)cc3C(=O)N2C)O1
Cc1cnc(NC(=O)c2cc3c(C)nn(-c4ccccc4)c3s2)s1
COCC(=O)Nc1ccc2c(c1)C(=O)N(C)[C@@H]1CC[C@@H](CC(=O)NC3CCCC3)O[C@H]1CO2
CN1C(=O)c2cc(NC(=O)c3ccccc3F)ccc2OC[C@H]2O[C@H](CC(=O)NCc3ccc4c(c3)OCO4)CC[C@@H]21
COCC(=O)N(C[C@H]1[C@H](c2ccccc2)[C@H](CO)N1C(=O)NC(C)C)C(C)C
COCC(=O)NC[C@H]1N[C@H](CO)[C@H]1c1ccc(C2=CCCC2)cc1
CO[C@H]1CN(C)C(=O)c2cc(NC(=O)C3CC3)ccc2OC[C@H](C)N(CCc2ccccc2)C[C@H]1C
CCCCC(=O)OCC(=O)c1[nH]c(C)c(C(=O)OCC)c1C
O=C(c1cccc(F)c1)N1C[C@@H]2[C@H](c3ccccc31)[C@H](CO)N2C(=O)Cc1ccccc1
Cc1c(CC(=O)NCCCC(=O)O)c(=O)oc2cc3occ(-c4ccccc4)c3cc12
C/C=C/c1ccc([C@@H]2[C@@H](CNC(=O)c3ccncc3)N(C(=O)CC)[C@H]2CO)cc1
